Assay results reported in paper PMC4336329 (PLoS ONE, 2015).
Among all 310,000 compounds or so, about 14,000 (4.5%) showed an effect of 50% or more. The effect is printed as a negative number. Shown is part of a subset that was picked to be rich in strong results.
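Note: peak tail current of the secondary pulse compared with the same well before compound.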

Each compound was assayed against human ether-à-go-go-related gene (hERG) potassium channel (human, UniProt Q12809) (assay: primary screen, population patch clamp on CHO cells stably expressing hERG; higher = less effect of the substance).
Sequence of human ether-à-go-go-related gene (hERG) potassium channel (Q12809 whole entry, looked up): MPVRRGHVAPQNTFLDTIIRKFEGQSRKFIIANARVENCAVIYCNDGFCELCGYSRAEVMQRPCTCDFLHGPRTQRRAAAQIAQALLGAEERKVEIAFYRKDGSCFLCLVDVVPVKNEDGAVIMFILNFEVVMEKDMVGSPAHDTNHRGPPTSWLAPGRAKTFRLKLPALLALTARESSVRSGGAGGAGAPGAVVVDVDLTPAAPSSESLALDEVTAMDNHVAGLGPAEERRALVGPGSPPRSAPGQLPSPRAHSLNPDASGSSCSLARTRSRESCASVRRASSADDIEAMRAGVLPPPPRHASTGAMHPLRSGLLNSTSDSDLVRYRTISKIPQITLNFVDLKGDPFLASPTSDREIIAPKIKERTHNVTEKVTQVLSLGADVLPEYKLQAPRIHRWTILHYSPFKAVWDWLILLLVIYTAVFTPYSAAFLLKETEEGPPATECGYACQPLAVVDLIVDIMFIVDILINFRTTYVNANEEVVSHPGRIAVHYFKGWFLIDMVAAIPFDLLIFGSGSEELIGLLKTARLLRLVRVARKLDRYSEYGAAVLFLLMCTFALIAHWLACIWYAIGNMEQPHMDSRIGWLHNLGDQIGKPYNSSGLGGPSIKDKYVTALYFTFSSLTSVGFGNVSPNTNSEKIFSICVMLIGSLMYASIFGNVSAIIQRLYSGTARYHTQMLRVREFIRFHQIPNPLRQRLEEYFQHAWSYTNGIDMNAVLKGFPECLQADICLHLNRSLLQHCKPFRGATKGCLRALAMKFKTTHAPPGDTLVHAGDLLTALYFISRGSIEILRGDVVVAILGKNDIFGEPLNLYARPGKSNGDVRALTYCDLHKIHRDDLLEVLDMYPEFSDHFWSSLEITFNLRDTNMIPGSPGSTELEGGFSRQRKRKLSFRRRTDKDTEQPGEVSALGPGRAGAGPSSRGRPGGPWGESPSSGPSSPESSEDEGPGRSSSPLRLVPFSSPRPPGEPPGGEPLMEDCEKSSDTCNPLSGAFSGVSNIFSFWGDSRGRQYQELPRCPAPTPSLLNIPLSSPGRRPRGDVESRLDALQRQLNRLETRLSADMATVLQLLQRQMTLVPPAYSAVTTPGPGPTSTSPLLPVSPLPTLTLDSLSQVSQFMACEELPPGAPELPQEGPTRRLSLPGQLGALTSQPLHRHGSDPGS
COC(=O)c1ccc(NS(=O)(=O)c2ccc(-c3cc(C)no3)s2)cc1 was tested, and the “hERG current change (%, negative = inhibition) at 10uM” value was 10.5%.
For COc1ccc(/C=C/C(=O)NC(=S)NNC(=O)Cc2cccs2)cc1OC, the “hERG current change (%, negative = inhibition) at 10uM” value was 17.9%.
With COc1ccc(C(=O)NC(=S)Nc2ccc(N3CCN(C(C)=O)CC3)cc2)cc1[N+](=O)[O-] the “hERG current change (%, negative = inhibition) at 10uM” value was -2.14%.
CCOC(=O)c1ccc(N2Cc3ccccc3C2=N)cc1 was tested, and the “hERG current change (%, negative = inhibition) at 10uM” value was -61.3%.
For Clc1cccc(Cl)c1C1N2CCCN12 (centres unmarked), the “hERG current change (%, negative = inhibition) at 10uM” value was 11.4%.
With CCC1CCCCN1CCCNC(=O)c1cn(C)c2ccc(S(=O)(=O)N(C)C3CCCCC3)cc2c1=O (centres unmarked) the “hERG current change (%, negative = inhibition) at 10uM” value was -62.8%.
In the case of CN(C)c1ccc(/C=C2\C(=N)N3N=C(CC(=O)N4CCCC4)SC3=NC2=O)cc1Br, the “hERG current change (%, negative = inhibition) at 10uM” value is reported as 4.09%.
With Cc1ccc(NC(=S)N(C)C)cc1C the “hERG current change (%, negative = inhibition) at 10uM” value was -4.6%.
CN(C)CCCN(C(=O)c1ccc2c(c1)CCCC2)c1nc2cc3c(cc2s1)OCO3.Cl was tested, and the “hERG current change (%, negative = inhibition) at 10uM” value was -71%.
With CCCCN(CCCC)C(=O)CSc1nnc(-c2cc(OC)c(OC)c(OC)c2)o1 the “hERG current change (%, negative = inhibition) at 10uM” value was -58.5%.
For Cc1cc(N2CCN(c3ccccn3)CC2)n2cc(-c3ccccc3)nc2n1, the “hERG current change (%, negative = inhibition) at 10uM” value was -72.3%.
With O=C(N/N=C/c1cccc([N+](=O)[O-])c1)C1COc2ccccc2O1 (centres unmarked) the “hERG current change (%, negative = inhibition) at 10uM” value was -29.1%.
O=C(NCc1ccc(Cl)cc1)c1ccc2c(=O)n(CC3CCCO3)c(=S)[nH]c2c1 (centres unmarked) was tested, and the “hERG current change (%, negative = inhibition) at 10uM” value was 7.01%.
For COC(=O)c1ccc(C(=O)OC)c(NC(=S)N2CCC(N3CCCCC3)CC2)c1, the “hERG current change (%, negative = inhibition) at 10uM” value was -15%.
CC(=O)Oc1ccc(/C=N/NC(=O)CCSc2ccccc2)cc1 was tested, and the “hERG current change (%, negative = inhibition) at 10uM” value was -8.83%.
In the case of CCc1ccc(OCC(=O)N(Cc2cccs2)C2CCS(=O)(=O)C2)cc1 (centres unmarked), the “hERG current change (%, negative = inhibition) at 10uM” value is reported as -47.8%.
In the case of CC1CCCN(CC(=O)Nc2ccc(S(=O)(=O)N3CCCCC3)cc2)C1 (centres unmarked), the “hERG current change (%, negative = inhibition) at 10uM” value is reported as -15.7%.
In the case of O=C(O)CC1(CC(=O)NCc2ccc(Cl)cc2)CCCCC1, the “hERG current change (%, negative = inhibition) at 10uM” value is reported as 8.75%.
In the case of O=C(COc1ccc(Br)cc1F)NC1CCN(Cc2ccccc2)CC1, the “hERG current change (%, negative = inhibition) at 10uM” value is reported as -74%.
With CCCN(CC1CC1)C(=O)COC(=O)c1[nH]c(C)c(C(=O)OCC)c1C the “hERG current change (%, negative = inhibition) at 10uM” value was -5.5%.
For CCCC(=O)Nc1nc2nc(C)cc(=O)n2[nH]1, the “hERG current change (%, negative = inhibition) at 10uM” value was 1.2%.
In the case of CN(C)CCCNC(=O)c1ccc(Cl)c(S(=O)(=O)N2CCCCCC2)c1.Cl, the “hERG current change (%, negative = inhibition) at 10uM” value is reported as -72.4%.
With COc1ccc(CN2CCN(C(=O)Cc3ccccc3)CC2)c(OC)c1 the “hERG current change (%, negative = inhibition) at 10uM” value was -31.5%.
CNc1nc(NCCOC23CC4CC(CC(C4)C2)C3)nc(OCC(F)(F)F)n1 was tested, and the “hERG current change (%, negative = inhibition) at 10uM” value was 8.55%.
For COc1ccc(CN2CCCC(C(=O)Nc3cccc(-n4cccn4)c3)C2)c(F)c1 (centres unmarked), the “hERG current change (%, negative = inhibition) at 10uM” value was -30.3%.
O=C(CSCc1ccc([N+](=O)[O-])cc1)NC1CCCCCC1 was tested, and the “hERG current change (%, negative = inhibition) at 10uM” value was -50.8%.
With COc1cnc(-c2ccccc2)nc1OC the “hERG current change (%, negative = inhibition) at 10uM” value was 12.4%.
COc1ccc(SCC(=O)Nc2ccc(N3CCN(C)CC3)c(F)c2)cc1 was tested, and the “hERG current change (%, negative = inhibition) at 10uM” value was -49.7%.
For CCCCCCCn1ccc(=N)cc1.I, the “hERG current change (%, negative = inhibition) at 10uM” value was -14.7%.
In the case of Brc1ccc(OCCCCCN2CCOCC2)cc1.O=C(O)C(=O)O, the “hERG current change (%, negative = inhibition) at 10uM” value is reported as -63.8%.
In the case of Cc1nn(Cc2cccc(F)c2)c(C)c1NC(=O)c1c([N+](=O)[O-])c(C)nn1C, the “hERG current change (%, negative = inhibition) at 10uM” value is reported as -9.72%.
With O=C(O)c1cc(S(=O)(=O)NCc2ccco2)c(Cl)cc1Cl the “hERG current change (%, negative = inhibition) at 10uM” value was 14.9%.
With CC1(C)Cc2c(sc3c2C(=O)N(c2ccccc2)C2=NCCN23)CS1.Cl the “hERG current change (%, negative = inhibition) at 10uM” value was -5.58%.
For O=C(Nc1cccnc1)C1CCCN(c2ncnc3c2nc2n3CCCCC2)C1 (centres unmarked), the “hERG current change (%, negative = inhibition) at 10uM” value was -36%.
Cc1ccccc1SCC(=O)N1CCN(c2ccc(C(F)(F)F)cn2)CC1 was tested, and the “hERG current change (%, negative = inhibition) at 10uM” value was -38%.
Cc1ccc(S(=O)(=O)Nc2cc(-c3nn(C)c(=O)c4ccccc34)ccc2N2CCOCC2)cc1 was tested, and the “hERG current change (%, negative = inhibition) at 10uM” value was -57%.
With C=CCNC(=S)N1CCN(CCN=CC2=C(O)CC(c3ccco3)CC2=O)CC1 (centres unmarked) the “hERG current change (%, negative = inhibition) at 10uM” value was -25.8%.
In the case of COc1cc(/C=N/NC(=O)C(NC(=O)c2ccccc2)c2n[nH]c(=O)c3ccccc23)ccc1OCC(N)=O (centres unmarked), the “hERG current change (%, negative = inhibition) at 10uM” value is reported as 5.88%.
In the case of CC(C)N1CCN(Cc2ccncc2)CC1CCO (centres unmarked), the “hERG current change (%, negative = inhibition) at 10uM” value is reported as 4.5%.
For CSC1=NSC2=NC(=O)/C(=C\c3ccc(OC(=O)c4ccco4)cc3)C(=N)N12, the “hERG current change (%, negative = inhibition) at 10uM” value was 9.54%.
With Cn1ccc(C(=O)Nc2ccc3c(c2)OCCO3)n1 the “hERG current change (%, negative = inhibition) at 10uM” value was 21.9%.
In the case of S=C(Nc1ccccc1Cl)NC1CC2CCCC(C1)N2C1CC1 (centres unmarked), the “hERG current change (%, negative = inhibition) at 10uM” value is reported as -23.8%.
CC(C)(C)C(=O)Nc1cc2c3c(c1)CC(=O)N3CCC2 was tested, and the “hERG current change (%, negative = inhibition) at 10uM” value was 18.3%.
With O=P(Oc1ccccc1)(Oc1ccccc1)c1ccccc1 the “hERG current change (%, negative = inhibition) at 10uM” value was -21.8%.
CCOc1ccc(CN2CCN(Cc3cnn(CC)c3C)CC2CCO)cc1 (centres unmarked) was tested, and the “hERG current change (%, negative = inhibition) at 10uM” value was -67.8%.
In the case of CCCOC1CCCN(C(=O)c2cc(COc3ccc(-n4cncn4)cc3)on2)C1 (centres unmarked), the “hERG current change (%, negative = inhibition) at 10uM” value is reported as -79%.
For O=[N+]([O-])c1ccc(N2CCOCC2)cc1N1CCCCC1, the “hERG current change (%, negative = inhibition) at 10uM” value was -5.12%.
With CCOC(=O)CSc1nnc(-c2ccoc2C)n1-c1ccc(C)cc1 the “hERG current change (%, negative = inhibition) at 10uM” value was -19.3%.
With O=C(c1ccco1)N1CCN(c2ncnc3scc(-c4cccs4)c23)CC1 the “hERG current change (%, negative = inhibition) at 10uM” value was -63.9%.
CCCC(=O)n1nc(-c2cccnc2)nc1N was tested, and the “hERG current change (%, negative = inhibition) at 10uM” value was -27.1%.
In the case of CCOc1cccc(/C=C(/C#N)c2nc3ccccc3[nH]2)c1OCC(=O)O, the “hERG current change (%, negative = inhibition) at 10uM” value is reported as 14.1%.
In the case of O=[N+]([O-])c1nn(-c2ccc3c(c2)OCCO3)n(O)c1=NC1CCN(Cc2ccccc2)CC1, the “hERG current change (%, negative = inhibition) at 10uM” value is reported as -17.8%.
CC(=O)Nc1ccc2c(c1)OCCOCCOc1cc(NC(C)=O)ccc1OCCOCCOCCO2 was tested, and the “hERG current change (%, negative = inhibition) at 10uM” value was -2.81%.
With CCCCCCn1c(SCC(C)C)nc2c1c(=O)[nH]c(=O)n2C the “hERG current change (%, negative = inhibition) at 10uM” value was 10.3%.
For CCOC(=O)c1cc(-c2ccccc2)nn1CC1CC(c2cccnc2)=NO1 (centres unmarked), the “hERG current change (%, negative = inhibition) at 10uM” value was 3.47%.
O=C(CCCc1ccccc1)N1CCc2ccccc21 was tested, and the “hERG current change (%, negative = inhibition) at 10uM” value was 10.1%.
